The whole screen tested about 310,000 compounds, of which about 14,000 (4.5%) showed an effect of 50% or more. Effects have a minus sign here. Only a selection was taken, and strong results are over-represented in it overall.
Molecular target: human ether-à-go-go-related gene (hERG) potassium channel (human, UniProt Q12809)
Experiment: primary screen, population patch clamp on CHO cells stably expressing hERG; higher = less effect of the substance
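Note: peak tail current of the secondary pulse compared with the same well before compound.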

human ether-à-go-go-related gene (hERG) potassium channel, sequence (Q12809 whole entry, looked up): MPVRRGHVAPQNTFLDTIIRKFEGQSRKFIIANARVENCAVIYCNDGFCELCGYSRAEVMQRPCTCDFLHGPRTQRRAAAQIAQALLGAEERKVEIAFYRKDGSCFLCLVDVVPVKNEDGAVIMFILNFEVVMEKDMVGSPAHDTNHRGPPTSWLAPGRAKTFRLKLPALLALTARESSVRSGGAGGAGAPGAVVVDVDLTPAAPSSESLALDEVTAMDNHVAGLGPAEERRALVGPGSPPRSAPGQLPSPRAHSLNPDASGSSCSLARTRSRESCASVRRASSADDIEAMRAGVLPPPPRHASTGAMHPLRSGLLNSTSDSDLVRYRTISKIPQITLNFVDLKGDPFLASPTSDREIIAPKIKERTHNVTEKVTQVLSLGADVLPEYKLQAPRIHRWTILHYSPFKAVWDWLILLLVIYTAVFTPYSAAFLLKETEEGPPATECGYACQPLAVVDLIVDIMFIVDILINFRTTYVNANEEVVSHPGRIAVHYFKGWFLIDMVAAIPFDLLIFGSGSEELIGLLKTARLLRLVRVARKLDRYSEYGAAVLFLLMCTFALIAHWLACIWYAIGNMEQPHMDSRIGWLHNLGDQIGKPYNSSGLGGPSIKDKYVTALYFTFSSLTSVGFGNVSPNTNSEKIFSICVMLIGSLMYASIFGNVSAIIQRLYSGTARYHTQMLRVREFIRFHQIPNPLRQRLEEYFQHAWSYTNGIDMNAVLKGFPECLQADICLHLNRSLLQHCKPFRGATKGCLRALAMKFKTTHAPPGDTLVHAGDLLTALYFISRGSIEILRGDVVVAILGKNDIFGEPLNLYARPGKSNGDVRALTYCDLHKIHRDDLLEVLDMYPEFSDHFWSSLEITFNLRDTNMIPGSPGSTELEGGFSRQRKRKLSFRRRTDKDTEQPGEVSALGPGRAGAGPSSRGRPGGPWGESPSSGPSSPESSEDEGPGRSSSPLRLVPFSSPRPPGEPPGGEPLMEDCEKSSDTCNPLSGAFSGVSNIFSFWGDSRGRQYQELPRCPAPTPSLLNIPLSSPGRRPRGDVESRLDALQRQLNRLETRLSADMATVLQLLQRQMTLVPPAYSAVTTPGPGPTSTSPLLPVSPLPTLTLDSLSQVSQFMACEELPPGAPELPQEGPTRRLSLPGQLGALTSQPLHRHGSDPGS

In order of falling “hERG current change (%, negative = inhibition) at 10uM” value:
1. CC(C)(C)OC(=O)N1CC(O)CC1C(=O)OCC(=O)c1ccc(-c2ccccc2)cc1 (stereo not drawn)  32%
2. CN(C)c1ccc(N2C(=NC(=O)COc3ccccc3)SC3CS(=O)(=O)CC32)cc1 (stereo not drawn)  23.7%
3. O=C(COc1ccc(C(=O)O)cc1)Nc1cccc(C(F)(F)F)c1  22.5%
4. O=C1OC(=O)c2c(Br)c(Br)c(Br)c(Br)c21  20.7%
5. O=C(Nc1ccccc1C(F)(F)F)N1CCN(C(c2ccccc2)c2ccccc2)CC1  15.5%
6. CCC(=NCCO)c1c(O)n(-c2ccc(Cl)cc2)c(=O)[nH]c1=O  15.5%
7. O=C(Cc1ccccc1)NNC(=S)NC(=O)c1cccnc1  14.7%
8. COc1ccc(-c2nc(SC)n(C(=O)c3ccco3)n2)cc1  13.7%
9. COc1ccc(C(=O)c2c3ccccc3[n+]([O-])n2CCC(N)=O)cc1  13.1%
10. C[C@H](NC(=O)c1cc2c([nH]c3ccccc32)c(-c2ccccc2)n1)C(=O)O  11.8%
11. CCC1=C/C(=C/c2sc3ccccc3[n+]2CC)CC(C)(C)C1.[I-]  11.5%
12. CCOC(=O)CN1C(=O)/C(=C2\SC(=S)N(NC(=O)c3cccnc3)C2=O)c2ccccc21  11.5%
13. CC(=O)Oc1ccccc1/C=C/c1ccc2ccccc2[n+]1C.[I-]  11.3%
14. O=C(O)CSc1ncnc2c1sc1nc(-c3ccccc3)c3c(c12)CCC3  10.3%
15. CC(=O)c1c(-c2ccc(C)cc2)nc2c3ccccc3ccn12  10.2%
16. CCOc1ccc(NC(=O)COc2ccc(C(=O)N3CCC(C(N)=O)CC3)cc2OC)cc1  9.91%
17. O=C(NCc1ccccc1)C1CCC(=O)N(CC2CCCCC2)C1 (stereo not drawn)  9.03%
18. O=C(COc1ccccc1)Nc1nnc(-c2ccccc2Cl)o1  8.56%
19. Cc1ccc(Nc2nnc(SCC(=O)Nc3ccccc3[N+](=O)[O-])s2)cc1  7.88%
20. Cc1nc(C(=O)NNC(=O)c2ccc(Cl)cc2)c(C(F)(F)F)o1  7.36%
21. CCCN(CCC)CCCNC(=S)Nc1ccc2nc3n(c(=O)c2c1)CCCCC3  6.36%
22. NC1=NC(=O)/C(=C/c2ccccc2OS(=O)(=O)c2ccccc2)S1  5.2%
23. CCCN1CNC(=S)N(CC2CCCO2)C1 (stereo not drawn)  5.19%
24. Cc1ccc(C(=O)Nc2ccc(N3CCN(S(C)(=O)=O)CC3)cc2)cc1  4.23%
25. CCc1cc(=O)oc2cc(C)cc(OC(C)C(=O)NCCN3CCOCC3)c12 (stereo not drawn)  4.16%
26. COc1ccc2[nH]cc(CCNS(=O)(=O)c3ccc(F)cc3)c2c1  4.05%
27. COc1ccc(S(=O)(=O)O/N=C2\CCSc3ccc(C)cc32)cc1  3.61%
28. COc1ccccc1NC(=O)c1sc(Cl)nc1C  2.93%
29. COc1ccc(-c2cnn3c4c(c(C)nc23)CCN4C2CCCC2)cc1OC  2.7%
30. NC(=O)C1CCN(C(=O)c2ccc(OCC(=O)Nc3cccc(C(F)(F)F)c3)cc2)CC1  1.96%
31. Cc1cc(C)c(OCC(=O)Nc2nnc(-c3ccco3)o2)c(C)c1  1.74%
32. Cc1cccc(C)c1NC(=O)CNC(=O)CN1C(=O)NC2(CCc3ccccc32)C1=O (stereo not drawn)  1.69%
33. COC(=O)C1Cc2c([nH]c3ccccc23)CN1 (stereo not drawn)  1.45%
34. N#CCc1c(C#N)c(N)nc(N2CCOCC2)c1C#N  1.34%
35. O=C1N=C(N2CCOCC2)S/C1=C\c1ccccc1OS(=O)(=O)c1ccccc1  0.61%
36. CCN(CC)CCNC(=S)Nc1ccc2nc3n(c(=O)c2c1)CCCCC3  0.152%
37. CC(C)C(NC(=O)C1CCCCC1)C(=O)Nc1ccc2c(c1)OCCO2 (stereo not drawn)  -1.07%
38. CC(C)c1ccccc1OCCNC(=O)c1cccnc1  -1.33%
39. CS(=O)(=O)N1CCN(C(=O)Cc2ccc(Br)cc2)CC1  -1.44%
40. COc1ccc(S(=O)(=O)N2CCC(C(=O)NCCC(=O)NCc3cccc(OC)c3)CC2)cc1  -4.05%
41. O=C(Nc1cc(Cl)ccc1O)C1CC(c2ccccc2O)=NO1 (stereo not drawn)  -5.36%
42. O=S(=O)(/C=C/c1cccc(Br)c1)N1CCOCC1  -6.85%
43. O=[N+]([O-])c1ccc(S(=O)(=O)Nc2ccc(-c3ccc(N4CCOCC4)nn3)cc2)cc1  -7.79%
44. COc1ccc(CNC(=O)C2CCCN(S(=O)(=O)c3ccc(-n4cnnn4)cc3)C2)cc1 (stereo not drawn)  -8.97%
45. O=c1c2cc(NC(=S)NCc3cccnc3)ccc2nc2n1CCCCC2  -10.1%
46. N#CCc1c(C#N)c(N)nc(N2CCN(C=O)CC2)c1C#N  -10.8%
47. CCCCN(CC)CCCNC(=S)Nc1ccc2nc3n(c(=O)c2c1)CCCCC3  -11.9%
48. COc1ccc2c(C(=O)c3ccc(C)cc3)n(Cc3ccc(C(N)=O)cc3)[n+]([O-])c2c1  -12.5%
49. CCOC(=O)c1cc(NC(=O)CN2CCCC2)cc(C(=O)OCC)c1  -16.2%
50. COc1ccc(S(=O)(=O)N2CCC(C(=O)NCc3cccc(OC)c3)CC2)cc1  -17.4%
51. CCOC(=O)C1CCN(C(=O)c2ccc(OCC(=O)Nc3ccc(OCC)cc3)c(OC)c2)CC1  -19.5%
52. COC(=O)c1cc(NC(=S)NCc2ccc(Cl)cc2)cc(C(=O)OC)c1  -20.6%
53. O=C(NCc1ccc(F)cc1)c1cc(S(=O)(=O)N2CCOCC2)ccc1F  -20.6%
54. CCN(CC)C(=S)Nc1ccc2nc3n(c(=O)c2c1)CCCCC3  -21.8%
55. O=C(NCCOc1ccccc1)c1cncc(Br)c1  -26.8%
56. COc1ccc(C(=O)c2c3ccc([N+](=O)[O-])cc3[n+]([O-])n2CCCC(N)=O)cc1  -34.6%
57. COc1ccc(C(=O)c2c3ccc(OC)cc3[n+]([O-])n2CCCC(N)=O)cc1  -34.9%
58. COc1cccc(CNC(=O)C2CCN(S(=O)(=O)c3ccccc3)CC2)c1  -36%
59. CC(=O)N1CCN(C2=NC(=O)/C(=C\c3cccs3)S2)CC1  -37.1%
60. Brc1ccc2ncnc(NCc3ccco3)c2c1  -39.5%
61. CC[n+]1c(/C=C2\C=C(C)CC(C)(C)C2)sc2ccccc21.[I-]  -39.7%
62. COc1ccc(C(=O)c2c3ccc(OC)cc3[n+]([O-])n2Cc2ccc(C(N)=O)cc2)cc1  -42%
63. Br.c1ccc(CN2CCC(N=C3NN=C(c4ccc5c(c4)OCCO5)CS3)CC2)cc1  -43.1%
64. CCCCNC(=S)Nc1ccc2nc3n(c(=O)c2c1)CCCCC3  -43.6%
65. COc1ccc2c(C(=O)c3ccc(C)cc3)n(CCCC(N)=O)[n+]([O-])c2c1  -44.2%
66. c1ccc(-c2nnc3ccc(N4CCC5(CC4)OCCO5)nn23)cc1  -46.8%
67. CCOc1ccccc1CNC(=O)c1ccc2nc(N3CCOCC3)sc2c1  -47.5%
68. CCOCCCNCc1cn(-c2ccc(F)cc2F)nc1-c1ccccc1C  -48%
69. O=C1N=C(N2CCOCC2)S/C1=C\c1ccc(OS(=O)(=O)c2ccccc2)cc1  -49.8%
70. COc1cccc(CNC(=O)C2CCN(S(=O)(=O)c3ccc(C)cc3)CC2)c1  -50.4%
71. COc1ccc(C(=O)c2c3ccc(C(F)(F)F)cc3[n+]([O-])n2CCCC(N)=O)cc1  -51.6%
72. CCOC(=O)C1CCN(C(=O)c2ccc(OCC(=O)Nc3cccc(C(F)(F)F)c3)cc2)CC1  -55.5%
73. COc1ccc2c(C(=O)c3ccc(Cl)cc3)n(CCCC(N)=O)[n+]([O-])c2c1  -55.5%
74. COc1cccc(CNC(=O)C2CCN(S(=O)(=O)c3ccc(-n4cnnn4)cc3)CC2)c1  -57.3%
75. CCCCN(CC)C(=S)Nc1ccc2nc3n(c(=O)c2c1)CCCCC3  -59%
76. CC(C)c1ccccc1OCCNC(=O)c1cncc(Br)c1  -60.6%
77. CCOC(=O)C1CCN(C(=O)c2ccc(OCC(=O)Nc3cccc(C(F)(F)F)c3)c(OC)c2)CC1  -61.9%
78. N#CCc1c(C#N)c(N)nc(N2CCN(c3ccc(F)cc3)CC2)c1C#N  -63.9%
79. CC[n+]1c(/C=C2/C=C(C)CC(C)(C)C2)sc2ccc(OC)cc21.Cc1ccc(S(=O)(=O)[O-])cc1  -68.7%
80. CC(=O)N1CCN(C2=NC(=O)/C(=C/c3ccc(OS(=O)(=O)c4ccccc4)cc3)S2)CC1  -69.6%
81. COc1ccc(C(=O)c2c3ccc(C(F)(F)F)cc3[n+]([O-])n2CCC[NH3+])cc1.[Cl-]  -73.3%
82. CN1CCN(C2=NC(=O)/C(=C/c3ccccc3OS(=O)(=O)c3ccccc3)S2)CC1  -76.1%
83. CN(Cc1ccccc1)C(=S)Nc1ccc2nc3n(c(=O)c2c1)CCCCC3  -78.1%
84. CCCCN(C)C(=S)Nc1ccc2nc3n(c(=O)c2c1)CCCCC3  -81.2%
